This is a sample that favours compounds with a hit; in the whole collection about 19% have one here.
DT40 TDP1 no CPT = qHTS for Inhibitors of human tyrosyl-DNA phosphodiesterase 1 (TDP1): qHTS in cells in absence of CPT; DT40 Tdp1-/- hTDP1 cells, no CPT, ATP luminescence, 48 h; Potency, µM (series often up to 46.2 µM), without a hit: at the highest dose activity change, negative = growth inhibition, actives largely listed as inhibitors; 420,000 compounds, 15% hits; AID 686978, 2013; further: potency means the concentration at half of the fitted maximal effect; nearly all actives have a fitted effect of over 55% in size
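Camptothecin absent (DMSO only). Human TDP1-complemented DT40 knockout cells, 400 cells/well, 37 °C for minimum 48 hr; ATP measured via CellTiter-Glo, 30 min dark incubation, luminescence.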
IL-1B inflam inh = qHTS for Inhibitors of Inflammasome Signaling: IL-1-beta AlphaLISA Primary Screen; activity change, % at 57.5 µM; 360,000 compounds, 4.7% hits; AID 743279, 2014; THP-1 LPS/ATP IL-1B secretion, AlphaLISA, 16 h; hits give low values; in the data active means activity change below about -50%; inconclusive means mostly about -30% to -49%
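Secreted IL-1B measured by AlphaLISA bead assay after 16 h compound exposure of THP-1 cells; compounds (final up to 57.5 uM) added 1 h before LPS (250 ng/mL) and ATP (1.25 mM) stimulation; lower signal means less secretion.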
ELG1 DNA repair = qHTS screen for small molecules that inhibit ELG1-dependent DNA repair in human embryonic kidney (HEK293T) cells expressing luciferase-tagged ELG1. HEK293T ELG1-luciferase reporter, luminescence, 16 h; DNA damage induced by 5-fluorouridine. Potency, µM (doses to about 46.1 µM), for the others: top-dose activity change, negative = inhibition, most hits filed as inhibitors. 330,000 compounds, 2.3% hits; further: potency means the concentration at half of the fitted maximal effect; nearly all actives have a fitted effect of over 55% in size
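In this reporter screen, reduction of luminescence relative to DMSO vehicle indicated activity. Compounds and 5-fluorouridine were added together to 2,000 cells per well, incubated for 16 hr at 37 °C, then developed with ONE-Glo.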
TDP1 block = qHTS Assay for Inhibitors of Tyrosyl-DNA Phosphodiesterase (TDP1); Tyrosyl-DNA phosphodiesterase 1 (Homo sapiens), Q9NUW8; recombinant TDP1, AlphaScreen DNA substrate cleavage; Potency, µM (series often up to 130 µM), inactives show at the highest dose activity change, negative = inhibition, hits mostly inhibitors; 350,000 compounds, 0.28% hits; AID 485290, 2010; further: potency means the concentration at half of the fitted maximal effect; nearly all actives have a fitted effect of over 40% in size
Target sequence (Q9NUW8 whole entry, looked up): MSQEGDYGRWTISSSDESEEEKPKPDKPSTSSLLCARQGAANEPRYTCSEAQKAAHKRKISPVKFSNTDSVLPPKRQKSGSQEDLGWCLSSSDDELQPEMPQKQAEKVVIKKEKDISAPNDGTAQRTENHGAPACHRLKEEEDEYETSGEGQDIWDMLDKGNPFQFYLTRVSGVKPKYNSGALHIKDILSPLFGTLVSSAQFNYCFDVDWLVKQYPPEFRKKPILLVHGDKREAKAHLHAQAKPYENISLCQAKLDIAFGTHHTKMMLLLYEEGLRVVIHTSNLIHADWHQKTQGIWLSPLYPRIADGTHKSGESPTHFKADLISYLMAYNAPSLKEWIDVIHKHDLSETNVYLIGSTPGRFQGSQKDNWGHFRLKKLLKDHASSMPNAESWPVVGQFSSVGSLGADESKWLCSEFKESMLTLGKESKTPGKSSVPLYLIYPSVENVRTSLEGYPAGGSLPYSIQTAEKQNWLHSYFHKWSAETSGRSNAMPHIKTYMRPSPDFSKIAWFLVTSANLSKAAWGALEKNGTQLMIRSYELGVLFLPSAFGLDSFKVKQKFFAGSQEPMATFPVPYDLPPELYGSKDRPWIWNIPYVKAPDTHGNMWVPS
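Compounds were preincubated with Tdp1 (1 nM final) for 15 min at room temperature before substrate (15 nM final) started a 5 min reaction; beads (10 ug/ml final) were then added for 10 min before AlphaScreen detection.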
DT40 TDP1 CPT = qHTS for Inhibitors of human tyrosyl-DNA phosphodiesterase 1 (TDP1): qHTS in cells in presence of CPT | Potency, µM (series often up to 46.2 µM), without a hit: at the highest dose activity change, negative = growth inhibition, actives largely listed as inhibitors | 420,000 compounds, 12% hits | chicken DT40 Tdp1-/-;hTDP1 cells + 20 nM CPT, ATP luminescence, 48 h; further: potency means the concentration at half of the fitted maximal effect; nearly all actives have a fitted effect of over 55% in size
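Chicken DT40 Tdp1-/- cells stably complemented with human TDP1 were seeded at 400 cells/well in medium containing 20 nM camptothecin, exposed to pin-transferred compounds, and grown at 37 °C for at least 48 hr. Viability was read as ATP luminescence.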
Giardia kill = Small Molecules that selectively kill Giardia lamblia: qHTS; 340,000 compounds, 0.15% hits; AID 540267, 2011; Giardia lamblia trophozoite viability; activity change, % at 7.66 µM, hits read low; in the data active means activity change below about -80%; inconclusive means between about -30% and that limit;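 further: parasites exposed to compound for two days anaerobically before the ATP read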
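Anaerobic 48 hrs incubation at 37 deg C of 100 trophozoites/well with test compounds; ATPLite 1-Step luminescence, 15-30 min RT, reports cellular ATP as viability.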
Numbers without * were called inactive; ? = inconclusive; nt = no result shown; [ ] = dose if it differs, or a comment. Unless noted, the call rests on the fitted dose curve; in most records, active means well fitted curve in the direction sought with a large enough effect; inconclusive means small, poorly fitted or top-dose-only effect, or another doubt; inactive means no such curve, though single readings can be large; an effect the other way counts as inactive or inconclusive. On the % scale 0 is the no-effect control and ±100 the full control effect.

SMILES	DT40 TDP1 no CPT	IL-1B inflam inh	ELG1 DNA repair	TDP1 block	DT40 TDP1 CPT	Giardia kill
CCOC(=O)C1=C(N)n2c(s/c(=C\c3cccnc3)c2=O)=C(C#N)C1c1cccnc1 (stereo not given)	16%	3	nt	nt	11%	-1
O=C(Nc1nc2ccc(F)cc2s1)c1ccccn1	0.52µM*	-95*	?	9%	0.65µM*	-29
O=c1c2cc([N+](=O)[O-])ccc2nc(CN2CCN(c3ccccn3)CC2)n1-c1ccccc1F	15µM*	32	?	8%	?	-9
CC(NCc1ccc2c(c1)OCO2)c1ccccc1 (stereo not given)	-25%	-8	-1%	nt	-16%	1
Cc1ccc(CNC(=O)Cn2cnc3c(OCc4ccccc4)ncnc32)o1	?	23	-4%	-4%	?	4
Cc1ccc(NC(=O)c2ccc3c(c2)CCN3S(C)(=O)=O)cc1	-12%	-19	nt	nt	?	nt
O=C(Nc1cccc(C(F)(F)F)c1)C1Cc2c(-c3ccco3)ccnc2O1 (stereo not given)	?	nt	nt	nt	16µM*	nt
S=C(NCCCc1ccccc1)Nc1ccccc1	?	32	?	3%	23µM*	14
COc1ccc(Br)cc1CN(C)CC(=O)Nc1cccc(S(=O)(=O)N2CCCC2)c1	10µM*	-52*	?	2%	15µM*	-14
O=C(CCN1CCC(c2ccccc2)C1)c1ccc2c(c1)OCCO2 (stereo not given)	1.8µM*	-14	-7%	7%	2.1µM*	3
CCOc1ccccc1NC(=O)c1oc2ccccc2c1NC(=O)C1CCCO1 (stereo not given)	9.2µM*	-1	7.3µM*	1%	16µM*	40
c1csc(CNc2nc(Oc3ccncc3)c3sccc3n2)c1	-14%	?	nt	nt	-26%	nt
CC(=O)N1CCN(c2ccc(NC(=O)c3ccc([N+](=O)[O-])o3)cc2Cl)CC1	0.92µM*	-102*	18µM*	1%	0.41µM*	-81*
O=C(CSc1n[nH]c(=O)n1Cc1ccccc1)Nc1ccc(N2CCOCC2)cc1	-3%	13	-4%	-9%	-14%	-13
CCN1C(=O)S/C(=C/c2ccc(Oc3ccc([N+](=O)[O-])cn3)c(OC)c2)C1=O	13µM*	13	-29%	3%	?	-9
Cc1ccc(C)c(CSC2=NCCN2C(=O)Cc2ccc([N+](=O)[O-])cc2)c1	18µM*	?	?	6%	?	-2
CCOC(=O)c1sc(NC(=O)C(CC)OC(=O)c2ccco2)nc1C (stereo not given)	-17%	-84*	0%	nt	-11%	1
Cc1ccc(C)c(CSc2nc3ccncc3n2Cc2nc(-c3ccccc3Cl)oc2C)c1	?	nt	nt	8%	21µM*	nt
COc1cc2c(cc1OC)C(c1ccc3c(c1)OCO3)CC(=O)N2 (stereo not given)	?	25	0%	5%	5%	-12
Cc1ccc(C(=O)N/N=C/c2nc3ccccc3n2C)cc1	18µM*	29	?	-9%	?	0
CCn1c(=O)n(CC)c2cc(N3CCCC3)c(NC(=O)c3ccccc3C)cc21	21µM*	8	?	8%	16µM*	-9
CC(OC(=O)c1cc(Br)ccc1O)C(=O)NC1(C#N)CCCCC1 (stereo not given)	-23%	8	-10%	-1%	-15%	17
CC[N+](C)(CC)CC(=O)OCC1C(C)C=C(C)CC1C (stereo not given)	8.2µM*	-11	5%	nt	?	1
COc1ccc(O)c(/C=N/NC(=O)c2ccc(CSc3nc(C)cc(C)n3)cc2)c1	2.9µM*	59	?	?	4.6µM*	-18
CNC(=O)Nc1cccc(C(F)(F)F)c1	-1%	-8	2%	-5%	-17%	-15
SMILES	DT40 TDP1 no CPT	IL-1B inflam inh	ELG1 DNA repair	TDP1 block	DT40 TDP1 CPT	Giardia kill
COc1cc(/C=N\NC(C)=O)ccc1OC/C=C/c1ccccc1	-10%	-1	16µM*	1%[56.1 µM]	-12%	-14
CCOc1ccc(-c2nnc3ccc(SCC(=O)N4CCCCC4)nn23)cc1	-26%	-1	?	3%	-7%	4
COc1ccc(OC)c(CN2C(=O)CSCC2(C)C(=O)NCc2ccccc2)c1 (stereo not given)	-26%	11	nt	nt	20%	nt
CC(C(=O)NCCN1CCOCC1)(c1ccccc1)c1ccccc1	9%	14	13%	-1%	14%	2
COc1ccc(-c2nnc(NC(=O)c3ccc([N+](=O)[O-])o3)o2)c(OC)c1	18µM*	-19	-4%	4%	?	-100*
COc1ccc(C2CC(c3cccc(F)c3)=NN2c2ccc(S(N)(=O)=O)cc2)cc1 (stereo not given)	?	-19	0%	-7%[56.1 µM]	?	-1
O=C(NCc1ccco1)c1ccc2c(=O)n(CC3CCCO3)c(=S)[nH]c2c1 (stereo not given)	-18%	-26	13µM*	2%	-27%	2
O=C(CSC1=NCCS1)Nc1ccc2ccccc2c1	-8%	-28	?	5%	2%	-22
COc1ccccc1CNC(=O)C1CCN(S(=O)(=O)c2ccc3c(c2)C(C)(C)C(=O)N3C)CC1	?	-4	26%	nt	?	?
O=C(Nc1cccc(S(=O)(=O)Nc2ccc(Cl)cc2)c1)c1cc2c(s1)CCCC2	?	-81*	?	4%	?	8
CCOc1ccc(NC(=O)CCC(=O)NNS(=O)(=O)c2ccccc2[N+](=O)[O-])cc1	-11%	2	5%	5%	4%	5

High-throughput results (PubChem BioAssay)
